# Assay results from PMC7862700, “An all-to-all approach to the identification of sequence-specific readers for epigenetic DNA modifications on cytosine”.
# What was measured:
# Test in all cases: DAPPL (digital affinity profiling via proximity ligation, sequencing); 10 mM Tris-HCl pH 7.5, 50 mM NaCl, 1 mM DTT, 4% glycerol, room temperature, 30 min; GST-TFs on glutathione beads, 16-mer random dsDNA library, 0.1% formaldehyde crosslink after washing; high values mean tight binding
# FLI1 = biological target: T1, FLI1 (Homo sapiens, UniProt Q01543 1-452); conditions: protein: recombinant; tags: N-terminal GST; dsDNA, one strand shown
# T1 sequence: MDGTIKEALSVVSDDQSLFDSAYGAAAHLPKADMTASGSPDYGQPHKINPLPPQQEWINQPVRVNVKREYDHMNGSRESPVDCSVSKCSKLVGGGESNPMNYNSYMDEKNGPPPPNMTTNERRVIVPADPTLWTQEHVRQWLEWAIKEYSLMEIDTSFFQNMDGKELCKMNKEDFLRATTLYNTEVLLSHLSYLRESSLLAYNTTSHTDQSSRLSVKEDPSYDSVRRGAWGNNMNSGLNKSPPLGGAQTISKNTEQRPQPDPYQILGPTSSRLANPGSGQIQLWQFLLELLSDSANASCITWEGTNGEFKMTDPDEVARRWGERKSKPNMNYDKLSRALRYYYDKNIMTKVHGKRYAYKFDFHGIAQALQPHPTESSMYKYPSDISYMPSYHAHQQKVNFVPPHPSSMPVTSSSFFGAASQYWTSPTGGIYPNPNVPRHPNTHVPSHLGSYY
# Summary of the method: (§1)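 Human transcription factors carrying a GST fusion were produced in yeast, bound to glutathione beads, tagged with DNA barcodes and pooled together with a tag-only sample. Each pool was held with 200 nmole of a random double-stranded 16-mer DNA library in Tris/NaCl/DTT/glycerol buffer for 30 min at room temperature, then washed, crosslinked in 0.1% formaldehyde, proximity-ligated with BsaI/T4 ligase (1 h, 37 °C), PCR-amplified and sequenced on an Illumina NextSeq500. Binding signal is the read frequency of each hexamer for a given factor divided by its frequency in the tag-only sample.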
# ELK1 = biological target: T2, ELK1 (Homo sapiens, UniProt P19419 1-428); conditions: protein: recombinant; tags: N-terminal GST; dsDNA, one strand shown
# T2 sequence: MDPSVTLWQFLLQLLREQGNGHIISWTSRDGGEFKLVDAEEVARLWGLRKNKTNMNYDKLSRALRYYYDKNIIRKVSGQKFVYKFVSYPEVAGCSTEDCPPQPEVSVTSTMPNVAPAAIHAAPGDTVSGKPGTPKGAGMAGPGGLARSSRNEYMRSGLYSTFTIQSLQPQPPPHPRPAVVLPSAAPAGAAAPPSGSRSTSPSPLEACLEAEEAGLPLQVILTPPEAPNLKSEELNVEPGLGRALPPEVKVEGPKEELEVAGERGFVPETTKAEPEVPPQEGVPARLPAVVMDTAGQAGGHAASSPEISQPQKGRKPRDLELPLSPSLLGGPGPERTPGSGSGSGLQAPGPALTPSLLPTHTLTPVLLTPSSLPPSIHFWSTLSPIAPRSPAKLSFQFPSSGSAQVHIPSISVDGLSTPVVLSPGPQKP
# Summary of the method: as §1
# GABPA = biological target: T3, GABPA (Homo sapiens, UniProt Q06546 1-454); conditions: protein: recombinant; tags: N-terminal GST; dsDNA, one strand shown
# T3 sequence: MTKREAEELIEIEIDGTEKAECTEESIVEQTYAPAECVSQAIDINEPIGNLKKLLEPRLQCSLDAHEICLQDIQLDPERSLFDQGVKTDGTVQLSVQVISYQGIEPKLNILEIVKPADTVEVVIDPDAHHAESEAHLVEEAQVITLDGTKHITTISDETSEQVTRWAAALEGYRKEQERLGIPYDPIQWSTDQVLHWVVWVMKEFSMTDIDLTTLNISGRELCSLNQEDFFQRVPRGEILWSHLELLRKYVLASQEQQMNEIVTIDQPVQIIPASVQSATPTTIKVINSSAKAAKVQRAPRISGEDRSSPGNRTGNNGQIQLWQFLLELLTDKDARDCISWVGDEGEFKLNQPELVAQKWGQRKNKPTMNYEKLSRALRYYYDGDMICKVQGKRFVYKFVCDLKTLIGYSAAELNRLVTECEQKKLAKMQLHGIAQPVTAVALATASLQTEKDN
# Summary of the method: as §1
# ERG = biological target: T4, ERG (Homo sapiens, UniProt P11308 1-479); conditions: protein: recombinant; tags: N-terminal GST; dsDNA, one strand shown
# T4 sequence: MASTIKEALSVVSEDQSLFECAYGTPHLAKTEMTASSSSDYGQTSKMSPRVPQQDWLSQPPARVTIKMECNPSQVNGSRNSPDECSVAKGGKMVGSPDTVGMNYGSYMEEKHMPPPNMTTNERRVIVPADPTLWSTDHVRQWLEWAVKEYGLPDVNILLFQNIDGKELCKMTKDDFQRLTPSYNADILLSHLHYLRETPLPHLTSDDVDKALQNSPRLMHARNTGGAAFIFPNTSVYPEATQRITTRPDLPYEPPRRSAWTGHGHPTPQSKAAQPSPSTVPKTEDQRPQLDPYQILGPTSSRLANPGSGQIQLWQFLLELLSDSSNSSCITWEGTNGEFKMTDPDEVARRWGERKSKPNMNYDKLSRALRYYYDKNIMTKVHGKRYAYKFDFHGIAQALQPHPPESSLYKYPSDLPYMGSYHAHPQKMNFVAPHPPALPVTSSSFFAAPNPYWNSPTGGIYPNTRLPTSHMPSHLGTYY
# Summary of the method: as §1
# ELF1 = ELF1 (Homo sapiens, UniProt P32519 1-619); conditions: protein: recombinant; tags: N-terminal GST; dsDNA, one strand shown
# Sequence of ELF1 (P32519 whole entry): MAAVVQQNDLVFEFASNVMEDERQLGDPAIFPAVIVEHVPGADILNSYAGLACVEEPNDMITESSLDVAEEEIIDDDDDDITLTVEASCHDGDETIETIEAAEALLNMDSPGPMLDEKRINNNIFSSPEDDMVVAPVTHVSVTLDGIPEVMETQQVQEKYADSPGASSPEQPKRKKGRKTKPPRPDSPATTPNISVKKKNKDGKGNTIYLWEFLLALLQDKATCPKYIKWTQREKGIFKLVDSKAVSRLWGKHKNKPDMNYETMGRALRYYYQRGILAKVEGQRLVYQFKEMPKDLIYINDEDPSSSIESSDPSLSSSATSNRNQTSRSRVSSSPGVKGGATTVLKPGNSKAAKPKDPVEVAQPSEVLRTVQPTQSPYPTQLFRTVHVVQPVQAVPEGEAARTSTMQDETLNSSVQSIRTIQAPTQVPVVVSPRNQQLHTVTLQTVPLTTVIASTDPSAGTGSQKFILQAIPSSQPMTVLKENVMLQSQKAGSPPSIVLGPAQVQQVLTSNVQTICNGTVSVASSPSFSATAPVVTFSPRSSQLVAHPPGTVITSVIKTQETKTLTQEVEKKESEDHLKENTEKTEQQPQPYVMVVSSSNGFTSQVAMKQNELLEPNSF
# Summary of the method: as §1
# SPI1 = SPI1 (Homo sapiens, UniProt P17947 1-270); conditions: protein: recombinant; tags: N-terminal GST; dsDNA, one strand shown
# Summary of the method: as §1
# SPIB = SPIB (Homo sapiens, UniProt Q01892 1-262); conditions: protein: recombinant; tags: N-terminal GST; dsDNA, one strand shown
# Sequence of SPIB (Q01892 whole entry): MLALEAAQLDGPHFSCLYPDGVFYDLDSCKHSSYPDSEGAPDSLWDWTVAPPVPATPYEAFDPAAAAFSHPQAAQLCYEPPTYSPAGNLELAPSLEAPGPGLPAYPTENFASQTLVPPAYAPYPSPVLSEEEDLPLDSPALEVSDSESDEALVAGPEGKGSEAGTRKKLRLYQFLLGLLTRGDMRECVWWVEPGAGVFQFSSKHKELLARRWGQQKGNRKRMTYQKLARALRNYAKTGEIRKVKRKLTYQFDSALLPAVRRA
# Summary of the method: as §1
# FEV = biological target: T5, FEV (Homo sapiens, UniProt Q99581 1-238); conditions: protein: recombinant; tags: N-terminal GST; dsDNA, one strand shown
# T5 sequence: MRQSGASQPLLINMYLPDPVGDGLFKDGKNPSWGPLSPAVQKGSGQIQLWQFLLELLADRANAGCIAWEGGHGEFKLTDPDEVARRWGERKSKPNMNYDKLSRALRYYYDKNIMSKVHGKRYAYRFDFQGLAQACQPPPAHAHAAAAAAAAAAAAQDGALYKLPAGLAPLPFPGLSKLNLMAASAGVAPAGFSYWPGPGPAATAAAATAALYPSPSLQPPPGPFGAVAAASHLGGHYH
# Summary of the method: as §1
# ETV5 = ETV5 (Homo sapiens, UniProt P41161 1-510); conditions: protein: recombinant; tags: N-terminal GST; dsDNA, one strand shown
# Sequence of ETV5 (P41161 whole entry): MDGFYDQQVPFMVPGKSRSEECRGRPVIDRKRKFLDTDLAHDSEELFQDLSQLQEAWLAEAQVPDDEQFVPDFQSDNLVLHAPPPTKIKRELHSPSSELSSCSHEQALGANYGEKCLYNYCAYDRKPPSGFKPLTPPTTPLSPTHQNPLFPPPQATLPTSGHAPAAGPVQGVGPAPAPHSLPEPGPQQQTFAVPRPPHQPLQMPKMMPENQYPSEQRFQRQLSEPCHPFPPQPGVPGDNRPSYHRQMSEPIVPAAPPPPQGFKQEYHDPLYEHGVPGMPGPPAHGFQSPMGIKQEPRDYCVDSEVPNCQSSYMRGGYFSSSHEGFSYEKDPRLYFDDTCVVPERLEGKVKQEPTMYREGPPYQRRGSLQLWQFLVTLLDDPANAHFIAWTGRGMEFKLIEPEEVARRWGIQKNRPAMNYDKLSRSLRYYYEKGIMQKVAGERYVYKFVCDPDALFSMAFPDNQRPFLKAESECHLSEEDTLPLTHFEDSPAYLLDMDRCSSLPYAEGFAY
# Summary of the method: as §1
# HSF1 = HSF1 (Homo sapiens, UniProt Q00613 1-529); conditions: protein: recombinant; tags: N-terminal GST; chain copies: 3; dsDNA, one strand shown
# Sequence of HSF1 (Q00613 whole entry): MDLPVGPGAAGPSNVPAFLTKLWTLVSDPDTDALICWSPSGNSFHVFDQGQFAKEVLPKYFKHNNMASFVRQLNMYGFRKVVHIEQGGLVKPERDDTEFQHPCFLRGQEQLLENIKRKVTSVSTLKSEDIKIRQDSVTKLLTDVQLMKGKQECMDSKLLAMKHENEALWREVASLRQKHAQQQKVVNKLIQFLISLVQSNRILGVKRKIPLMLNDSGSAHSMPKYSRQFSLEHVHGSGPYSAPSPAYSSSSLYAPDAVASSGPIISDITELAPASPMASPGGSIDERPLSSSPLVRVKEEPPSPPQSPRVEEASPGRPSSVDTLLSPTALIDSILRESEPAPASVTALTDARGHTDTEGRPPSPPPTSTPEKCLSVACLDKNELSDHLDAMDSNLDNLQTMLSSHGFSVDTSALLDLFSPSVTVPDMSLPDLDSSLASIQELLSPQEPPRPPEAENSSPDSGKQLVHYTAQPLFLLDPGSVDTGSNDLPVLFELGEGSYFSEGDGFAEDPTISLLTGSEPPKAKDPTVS
# Summary of the method: as §1
# SPIC = biological target: T6, SPIC (Homo sapiens, UniProt Q8N5J4 1-248); conditions: protein: recombinant; tags: N-terminal GST; dsDNA, one strand shown
# T6 sequence: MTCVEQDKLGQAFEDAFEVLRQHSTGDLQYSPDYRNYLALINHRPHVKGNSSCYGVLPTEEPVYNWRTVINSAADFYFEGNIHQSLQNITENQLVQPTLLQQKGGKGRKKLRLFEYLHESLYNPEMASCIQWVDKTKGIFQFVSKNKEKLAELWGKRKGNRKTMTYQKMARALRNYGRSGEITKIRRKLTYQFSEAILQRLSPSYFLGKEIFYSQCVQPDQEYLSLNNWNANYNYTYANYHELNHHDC
# Summary of the method: as §1
# ELF4 = ELF4 (Homo sapiens, UniProt Q99607 1-663); conditions: protein: recombinant; tags: N-terminal GST; dsDNA, one strand shown
# Sequence of ELF4 (Q99607 whole entry): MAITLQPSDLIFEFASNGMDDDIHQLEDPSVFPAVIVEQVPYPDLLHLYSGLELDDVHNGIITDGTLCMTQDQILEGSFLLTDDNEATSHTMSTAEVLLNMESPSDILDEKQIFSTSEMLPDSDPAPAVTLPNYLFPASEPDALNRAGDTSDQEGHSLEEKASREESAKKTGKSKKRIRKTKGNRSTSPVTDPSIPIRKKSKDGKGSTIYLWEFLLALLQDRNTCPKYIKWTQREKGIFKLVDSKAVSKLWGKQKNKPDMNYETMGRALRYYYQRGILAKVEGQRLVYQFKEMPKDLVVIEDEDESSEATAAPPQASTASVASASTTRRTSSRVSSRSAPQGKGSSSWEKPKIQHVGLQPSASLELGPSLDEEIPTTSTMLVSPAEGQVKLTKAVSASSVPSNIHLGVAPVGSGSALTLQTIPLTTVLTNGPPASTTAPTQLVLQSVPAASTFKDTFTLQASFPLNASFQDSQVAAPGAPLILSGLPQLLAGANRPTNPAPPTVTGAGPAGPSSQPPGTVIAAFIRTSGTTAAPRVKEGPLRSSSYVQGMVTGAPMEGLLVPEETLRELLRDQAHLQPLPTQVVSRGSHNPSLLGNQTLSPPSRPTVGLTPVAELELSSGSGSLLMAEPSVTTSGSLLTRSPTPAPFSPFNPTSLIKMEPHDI
# Summary of the method: as §1
# ELK4 = biological target: T7, ELK4 (Homo sapiens, UniProt P28324-2 1-405); conditions: protein: recombinant; tags: N-terminal GST; dsDNA, one strand shown
# T7 sequence: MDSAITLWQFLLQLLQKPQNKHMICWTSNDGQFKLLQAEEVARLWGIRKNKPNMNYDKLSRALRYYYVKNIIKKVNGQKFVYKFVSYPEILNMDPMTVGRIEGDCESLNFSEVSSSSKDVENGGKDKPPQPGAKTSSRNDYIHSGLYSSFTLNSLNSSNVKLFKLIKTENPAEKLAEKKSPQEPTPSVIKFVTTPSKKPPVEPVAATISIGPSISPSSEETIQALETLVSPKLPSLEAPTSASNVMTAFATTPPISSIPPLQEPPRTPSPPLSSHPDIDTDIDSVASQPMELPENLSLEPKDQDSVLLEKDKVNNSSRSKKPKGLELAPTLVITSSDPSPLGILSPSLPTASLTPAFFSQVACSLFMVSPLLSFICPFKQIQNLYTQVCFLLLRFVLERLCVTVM
# Summary of the method: as §1
# ETV2 = biological target: T8, ETV2 (Homo sapiens, UniProt O00321 1-342); conditions: protein: recombinant; tags: N-terminal GST; dsDNA, one strand shown
# T8 sequence: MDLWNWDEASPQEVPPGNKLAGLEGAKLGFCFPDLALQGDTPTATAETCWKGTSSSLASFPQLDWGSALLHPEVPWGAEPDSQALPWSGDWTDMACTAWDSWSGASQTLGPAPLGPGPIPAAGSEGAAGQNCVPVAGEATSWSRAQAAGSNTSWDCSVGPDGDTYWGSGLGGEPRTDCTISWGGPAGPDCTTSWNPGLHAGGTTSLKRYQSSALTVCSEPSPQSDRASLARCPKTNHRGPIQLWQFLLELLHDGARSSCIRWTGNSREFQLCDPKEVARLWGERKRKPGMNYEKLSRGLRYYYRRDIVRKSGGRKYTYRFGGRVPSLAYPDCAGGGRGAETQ
# Summary of the method: as §1
# ELF3 = biological target: T9, ELF3 (Homo sapiens, UniProt P78545 1-371); conditions: protein: recombinant; tags: N-terminal GST; dsDNA, one strand shown
# T9 sequence: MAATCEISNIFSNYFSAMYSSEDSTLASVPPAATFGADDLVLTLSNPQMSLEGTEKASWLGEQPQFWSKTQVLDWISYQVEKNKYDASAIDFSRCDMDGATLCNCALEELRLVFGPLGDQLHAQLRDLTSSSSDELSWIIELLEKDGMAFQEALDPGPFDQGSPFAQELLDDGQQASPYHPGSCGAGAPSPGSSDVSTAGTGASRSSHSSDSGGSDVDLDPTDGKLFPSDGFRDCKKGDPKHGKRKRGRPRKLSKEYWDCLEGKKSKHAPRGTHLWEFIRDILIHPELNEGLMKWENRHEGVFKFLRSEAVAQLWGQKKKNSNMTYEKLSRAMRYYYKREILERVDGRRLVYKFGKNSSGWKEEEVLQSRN
# Summary of the method: as §1
# ETV1 = ETV1 (Homo sapiens, UniProt P50549 1-477); conditions: protein: recombinant; tags: N-terminal GST; dsDNA, one strand shown
# Sequence of ETV1 (P50549 whole entry): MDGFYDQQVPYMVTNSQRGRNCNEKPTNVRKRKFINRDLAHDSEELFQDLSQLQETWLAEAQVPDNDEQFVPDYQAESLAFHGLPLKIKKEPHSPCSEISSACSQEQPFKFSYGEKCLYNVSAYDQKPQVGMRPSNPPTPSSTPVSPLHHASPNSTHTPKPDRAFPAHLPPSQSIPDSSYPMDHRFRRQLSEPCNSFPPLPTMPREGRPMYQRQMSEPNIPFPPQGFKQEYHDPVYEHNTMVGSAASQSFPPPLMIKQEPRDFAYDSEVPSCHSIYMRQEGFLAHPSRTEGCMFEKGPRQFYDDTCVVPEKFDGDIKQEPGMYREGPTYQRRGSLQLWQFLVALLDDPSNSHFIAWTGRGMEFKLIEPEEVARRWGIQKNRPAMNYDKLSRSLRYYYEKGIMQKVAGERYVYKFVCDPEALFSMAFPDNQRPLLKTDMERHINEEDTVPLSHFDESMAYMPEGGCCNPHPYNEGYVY
# Summary of the method: as §1
sequence,measurement,setting,value
CCTGGG,binding signal,FLI1,"1.16 fold enrichment (6-mer frequency, TF over GST control)"
same,binding signal,ELK1,"1.18 fold enrichment (6-mer frequency, TF over GST control)"
same,binding signal,GABPA,"1.15 fold enrichment (6-mer frequency, TF over GST control)"
same,binding signal,ERG,"1.16 fold enrichment (6-mer frequency, TF over GST control)"
same,binding signal,ELF1,"1.18 fold enrichment (6-mer frequency, TF over GST control)"
same,binding signal,SPI1,"1.11 fold enrichment (6-mer frequency, TF over GST control)"
same,binding signal,SPIB,"1.08 fold enrichment (6-mer frequency, TF over GST control)"
same,binding signal,FEV,"1.05 fold enrichment (6-mer frequency, TF over GST control)"
same,binding signal,ETV5,"1.05 fold enrichment (6-mer frequency, TF over GST control)"
same,binding signal,HSF1,"1.01 fold enrichment (6-mer frequency, TF over GST control)"
same,binding signal,SPIC,"1.05 fold enrichment (6-mer frequency, TF over GST control)"
same,binding signal,ELF4,"1.09 fold enrichment (6-mer frequency, TF over GST control)"
same,binding signal,ELK4,"1.08 fold enrichment (6-mer frequency, TF over GST control)"
same,binding signal,ETV2,"1.29 fold enrichment (6-mer frequency, TF over GST control)"
same,binding signal,ELF3,"1.06 fold enrichment (6-mer frequency, TF over GST control)"
same,binding signal,ETV1,"1.16 fold enrichment (6-mer frequency, TF over GST control)"
